Experimental findings from PubChem BioAssay (NCATS) are described below.

Molecules are shown by their SMILES. Records with an inconclusive call do not appear. A call without a number means that no potency is given here. The source made the active and inactive calls. Calls come from the whole dose curve; as a rule, active = well fitted curve in the direction sought with a large enough effect; inconclusive = small, poorly fitted or top-dose-only effect, or another doubt; inactive = no such curve, though single readings can be large; an effect the other way counts as inactive or inconclusive.
Potency is the fitted concentration of half-maximal effect.

One experiment is described as follows: Quantitative highthroughput screen to assess conditional lethalithy of NOMO1 cells grown in RPMI1640 with dialyzed fetal bovine serum (RPMI+ds) (AID 1963877). Note: nearly all actives have a fitted effect of over 30% in size. The settings on record: NOMO1 in RPMI+dialyzed FBS viability, ATP luminescence, 48 h; series mostly up to 45.8 µM. The method in brief:
(§1)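 Each medium arm—HPLM with 10% dialyzed FBS, or RPMI1640 with 5 mM glucose and 10% untreated or dialyzed FBS—was screened against an 11-point, 3-fold compound titration for 48 h at 37 °C, with CellTiter-Glo luminescence as endpoint.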
On to `CN1CCN(c2ccc(C(=O)Nc3n[nH]c4ccc(Cc5cc(F)cc(F)c5)cc34)c(NC3CCOCC3)c2)CC1`, for which the Potency was 20.9 µM (active). With `O=C(O)c1ccc2c(c1)nc(Nc1cccc(Cl)c1)c1ccncc12`, the Potency was 7.43 µM (active). `CN1C2CCC1CC(OC(=O)C(CO)c1ccccc1)C2` (centres undefined): the Potency result was “inactive”. For the compound `CCCCS(=N)(=O)CCC(N)C(=O)O` (centres undefined), the Potency entry was “inactive”.

On to `Clc1ccc2c(c1)C(N1CCNCC1)=Nc1ccccc1O2`, for which the Potency entry is “inactive”.

Turning to `Fc1ccc(CNc2ncnc3ccc(F)cc23)cc1`, the Potency entry is “inactive”. On to `O=C1NC(=O)C(c2cnc3ccccn23)=C1c1cn2c3c(cccc13)CN(C(=O)N1CCOCC1)CC2`, for which the Potency entry is “inactive”.

On to `CO[C@@H]1C(N(C)C(=O)c2ccccc2)C[C@H]2O[C@]1(C)n1c3ccccc3c3c4c(c5c6ccccc6n2c5c31)C(=O)NC4=O` (some centres undefined), for which the Potency is 14.8 µM (active). Take `CC(C)(C)c1cc(C(C)(C)C)c(NC(=O)c2c[nH]c3ccccc3c2=O)cc1O`: the Potency result was “inactive”.

For `CC(C)c1cc(-c2n[nH]c(=O)n2-c2ccc3c(ccn3C)c2)c(O)cc1O`, the Potency is 0.0935 µM (active). On the same count and under the same terms, with `Cc1ccc(C(=O)Nc2cccc(C(F)(F)F)c2)cc1-c1ccc2nc(NCCN3CCOCC3)ncc2c1` the figure was 4.69 µM (active). For the compound `COc1ccc(-c2oc3c(CC=C(C)C)c(O)cc(O)c3c(=O)c2O)cc1`, the Potency entry is “inactive”. Take `Cc1ccc(F)c(NC(=O)Nc2ccc(-c3cccc4[nH]nc(N)c34)cc2)c1`: the Potency result was “inactive”. As for `COCCCOc1cc(C[C@@H](C[C@H](N)[C@@H](O)C[C@H](C(=O)NCC(C)(C)C(N)=O)C(C)C)C(C)C)ccc1OC`, the Potency result was “inactive”.

Consider `Clc1ccccc1C(c1ccccc1)(c1ccccc1)n1ccnc1`, for which the Potency result was “inactive”. Turning to `C=CC(=O)Nc1ccc2ncnc(Nc3ccc(OCc4cccc(F)c4)c(Cl)c3)c2c1`, the Potency was 3.32 µM (active). Still for that read-out and setting: with `O=c1c(O)c(-c2ccc(O)c(O)c2)oc2cc(O)cc(O)c12` the entry was “inactive”; with `CCCc1cc(C(N)=S)ccn1`, “inactive”. As for `CC(=O)Nc1ccc([C@H](C)C(=O)Nc2ncc(C(C)C)s2)cc1`, the Potency was 8.33 µM (active). In the case of `Nc1nc(Nc2ccc(S(N)(=O)=O)cc2)nn1C(=O)c1c(F)cccc1F`, the Potency was 16.6 µM (active). Consider `CC(C)C[C@H](NC(=O)CNC(=O)c1cc(Cl)ccc1Cl)B1OC(=O)CC(CC(=O)O)(C(=O)O)O1` (some centres undefined), for which the Potency was 0.418 µM (active).

Consider `CNC(=O)c1ccc2c(C(=Nc3cccc(CN(C)C)c3)c3ccccc3)c(O)[nH]c2c1`, for which the Potency is 18.7 µM (active). `C[C@H]1COC2=C1C(=O)C(=O)c1c2ccc2c1CCCC2(C)C`: the Potency entry was “inactive”.

In the case of `O=C(c1ccc(F)cc1)N1CCC[C@H](c2nc(-c3ccc(F)cc3)no2)C1`, the Potency entry is “inactive”. For the compound `CC(=O)NC(C)c1ccc(Oc2ccc(OC(C)C)cc2)cc1` (centres undefined), the Potency entry was “inactive”. `COc1c2occc2cc2ccc(=O)oc12`: the Potency result was “inactive”.

As for `COc1ccc(-n2nc(C(N)=O)c3c2C(=O)N(c2ccc(N4CCCCC4=O)cc2)CC3)cc1`, the Potency was 0.235 µM (active). With `O=C(O)CCCCCC(=O)NN=C1CCCC1`, the Potency result is “inactive”. On to `Cc1cc2c(F)c(Oc3ncnn4cc(OC[C@@H](C)O)c(C)c34)ccc2[nH]1`, for which the Potency result is “inactive”. As for `O=C(O)CCNC(=O)c1ccc(N=Nc2ccc(O)c(C(=O)O)c2)cc1`, the Potency entry is “inactive”.

As for `CNC(=O)[C@H](Cc1ccccc1)NC(=O)[C@H](CC(C)C)[C@H](CSc1cccs1)C(=O)NO`, the Potency entry was “inactive”. Consider `N#Cc1ccnc(Nc2cc(C3CCN(C4COC4)CC3)cc(N3CCC(F)(F)C3)n2)c1`, for which the Potency was 13.2 µM (active).

On to `Cc1cc([C@@H](C)Nc2ccccc2C(=O)O)c2nc(N3CCOCC3)cc(=O)n2c1`, for which the Potency was 12.1 µM (active).

On to `O=C1CCCC2=C1C(c1[nH]ncc1Cl)N=C(Nc1nc3ccccc3o1)N2` (centres undefined), for which the Potency entry is “inactive”. `CCN1CCN(c2ccc(Nc3cc(N(C)C(=O)Nc4c(Cl)c(OC)cc(OC)c4Cl)ncn3)cc2)CC1`: the Potency is 7.43 µM (active). With `Cc1nc(Nc2n[nH]c3c2CN(C(=O)N[C@H](CN(C)C)c2ccccc2)C3(C)C)c2sccc2n1`, the Potency was 3.72 µM (active).

Take `CC(=O)CC(c1ccccc1)c1c(O)c2ccccc2oc1=O` (centres undefined): the Potency result was “inactive”. For `CCc1ccc(C(=O)Nc2cc(CN3CCN(C)CC3)cc(C(F)(F)F)c2)cc1C#Cc1cnc2ccnn2c1`, the Potency result was “inactive”. The same measure, in the same setting: the value for `CON(C)C(=O)N1N=C(c2cc(F)ccc2F)S[C@@]1(CCCN)c1ccccc1` was 0.0234 µM (active). For the compound `N#CC1(c2ccc(NC(=O)c3cccnc3NCc3ccncc3)cc2)CCCC1`, the Potency result is “inactive”.

The nature of the next experiment: Quantitative highthroughput screen to assess conditional lethalithy of NOMO1 cells grown in Human Plasma-Like Medium with dialyzed fetal bovine serum (HPLM+ds) (AID 1963878). Note: nearly all actives have a fitted effect of over 35% in size. The settings on record: NOMO1 AML cells in HPLM+ds, CellTiter-Glo viability, 48 h; series mostly up to 45.8 µM. The method in brief: as §1
A general note: ATP-based viability assays read luminescence as a measure of living cells.
For the compound `O=C(O)c1ccc2c(c1)nc(Nc1cccc(Cl)c1)c1ccncc12`, the Potency is 4.69 µM (active).

In the case of `CN1C2CCC1CC(OC(=O)C(CO)c1ccccc1)C2` (centres undefined), the Potency entry was “inactive”. On the same count and under the same terms, with `CCCCS(=N)(=O)CCC(N)C(=O)O` (centres undefined) the figure was 16.6 µM (active); with `Fc1ccc(CNc2ncnc3ccc(F)cc23)cc1`, “inactive”. Regarding `O=C1NC(=O)C(c2cnc3ccccn23)=C1c1cn2c3c(cccc13)CN(C(=O)N1CCOCC1)CC2`, the Potency result was “inactive”. On to `CO[C@@H]1C(N(C)C(=O)c2ccccc2)C[C@H]2O[C@]1(C)n1c3ccccc3c3c4c(c5c6ccccc6n2c5c31)C(=O)NC4=O` (some centres undefined), for which the Potency was 9.35 µM (active). Consider `CC(C)c1cc(-c2n[nH]c(=O)n2-c2ccc3c(ccn3C)c2)c(O)cc1O`, for which the Potency was 0.105 µM (active).

On to `Cc1ccc(C(=O)Nc2cccc(C(F)(F)F)c2)cc1-c1ccc2nc(NCCN3CCOCC3)ncc2c1`, for which the Potency is 4.18 µM (active). On to `COc1ccc(-c2oc3c(CC=C(C)C)c(O)cc(O)c3c(=O)c2O)cc1`, for which the Potency result was “inactive”. Turning to `Cc1ccc(F)c(NC(=O)Nc2ccc(-c3cccc4[nH]nc(N)c34)cc2)c1`, the Potency result was “inactive”.

For the compound `COCCCOc1cc(C[C@@H](C[C@H](N)[C@@H](O)C[C@H](C(=O)NCC(C)(C)C(N)=O)C(C)C)C(C)C)ccc1OC`, the Potency entry was “inactive”. Same read-out and setting: the value for `Clc1ccccc1C(c1ccccc1)(c1ccccc1)n1ccnc1` was “inactive”; that for `O=c1c(O)c(-c2ccc(O)c(O)c2)oc2cc(O)cc(O)c12` was “inactive”. Same read-out and setting: the value for `Nc1nc(Nc2ccc(S(N)(=O)=O)cc2)nn1C(=O)c1c(F)cccc1F` was 18.7 µM (active). With `CNC(=O)c1ccc2c(C(=Nc3cccc(CN(C)C)c3)c3ccccc3)c(O)[nH]c2c1`, the Potency is 16.6 µM (active). For `C[C@H]1COC2=C1C(=O)C(=O)c1c2ccc2c1CCCC2(C)C`, the Potency result was “inactive”.

With `O=C(c1ccc(F)cc1)N1CCC[C@H](c2nc(-c3ccc(F)cc3)no2)C1`, the Potency result was “inactive”. In the case of `CC(=O)NC(C)c1ccc(Oc2ccc(OC(C)C)cc2)cc1` (centres undefined), the Potency result is “inactive”.

`COc1c2occc2cc2ccc(=O)oc12`: the Potency entry is “inactive”. As to `O=C(O)CCCCCC(=O)NN=C1CCCC1`, the Potency entry is “inactive”. For `Cc1cc2c(F)c(Oc3ncnn4cc(OC[C@@H](C)O)c(C)c34)ccc2[nH]1`, the Potency entry is “inactive”. With `CNC(=O)[C@H](Cc1ccccc1)NC(=O)[C@H](CC(C)C)[C@H](CSc1cccs1)C(=O)NO`, the Potency result is “inactive”. `N#Cc1ccnc(Nc2cc(C3CCN(C4COC4)CC3)cc(N3CCC(F)(F)C3)n2)c1`: the Potency is 14.8 µM (active). In the case of `Cc1cc([C@@H](C)Nc2ccccc2C(=O)O)c2nc(N3CCOCC3)cc(=O)n2c1`, the Potency was 8.55 µM (active). In the case of `O=C1CCCC2=C1C(c1[nH]ncc1Cl)N=C(Nc1nc3ccccc3o1)N2` (centres undefined), the Potency was 18.7 µM (active). The same measure, in the same setting: with `CCN1CCN(c2ccc(Nc3cc(N(C)C(=O)Nc4c(Cl)c(OC)cc(OC)c4Cl)ncn3)cc2)CC1` the figure was 3.32 µM (active). In the case of `Cc1nc(Nc2n[nH]c3c2CN(C(=O)N[C@H](CN(C)C)c2ccccc2)C3(C)C)c2sccc2n1`, the Potency is 1.48 µM (active).

Take `CCc1ccc(C(=O)Nc2cc(CN3CCN(C)CC3)cc(C(F)(F)F)c2)cc1C#Cc1cnc2ccnn2c1`: the Potency entry was “inactive”. Regarding `N#CC1(c2ccc(NC(=O)c3cccnc3NCc3ccncc3)cc2)CCCC1`, the Potency result is “inactive”.
